Compound activity as filed in PubChem BioAssay.
MITF TRPM1 HTS: activators of MITF-driven TRPM1 promoter reporter, primary screen, cell-based, SK-MEL-5, luciferase, single point. SK-MEL-5 TRPM1-promoter luciferase, 24 h; % of positive control, neutral wells = 0. activation, % at 12.5 µM. 300,000 compounds, 0.75% hits. AID 588334, 2011;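 active = mean activation of at least 80% with every replicate also reaching 80%; inconclusive = mean reaches 80% but some replicate falls short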;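 note: 0% = neutral control wells and 100% = parthenolide positive control wells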
AF4-AF9 inh: inhibitors of AF4 peptide binding to AF9, primary screen, biochemical, AlphaScreen, biotin-AF4 peptide, FLAG-AF9, single point; inhibition, % at 10 µM; 350,000 compounds, 0.47% hits;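 active = every replicate reaching a set inhibition limit, whatever the replicate mean, cut at about 25% in these data; inconclusive = mean inhibition reaches that limit but some replicates miss it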;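 note: 0% = plate neutral control median and 100% = total signal loss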
Target sequence (P42568 whole entry, looked up): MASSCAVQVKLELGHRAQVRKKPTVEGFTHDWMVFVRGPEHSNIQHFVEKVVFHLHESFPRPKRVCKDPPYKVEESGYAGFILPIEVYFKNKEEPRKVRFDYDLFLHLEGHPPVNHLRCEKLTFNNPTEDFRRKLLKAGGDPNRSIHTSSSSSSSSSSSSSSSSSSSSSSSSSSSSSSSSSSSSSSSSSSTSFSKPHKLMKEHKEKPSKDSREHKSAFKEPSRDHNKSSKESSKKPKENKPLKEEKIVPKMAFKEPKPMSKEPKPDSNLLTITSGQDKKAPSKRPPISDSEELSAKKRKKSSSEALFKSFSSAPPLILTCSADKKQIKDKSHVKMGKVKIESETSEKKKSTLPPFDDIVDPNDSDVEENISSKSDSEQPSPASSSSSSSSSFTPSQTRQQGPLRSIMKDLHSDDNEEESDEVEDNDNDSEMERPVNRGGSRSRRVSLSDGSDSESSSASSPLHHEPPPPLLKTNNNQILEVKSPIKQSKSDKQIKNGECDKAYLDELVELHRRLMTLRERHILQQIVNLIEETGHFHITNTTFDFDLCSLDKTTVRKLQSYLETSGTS
Wnt bcat act: Wnt/beta-catenin pathway activators, primary screen, cell-based, plate reader, single point. Wnt/beta-catenin reporter cell assay, activator. activation, % at 9.35 µM. 300,000 compounds, 1.2% hits. AID 743398, 2014; in the data active = activation above about 30%, passing the limit was not always enough; inconclusive = no clear call, values can overlap the other calls;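 note: 0% = neutral control wells and 100% = positive control wells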
esBAF inh: Bmi1 luciferase reporter increase in mESCs, primary screen, esBAF inhibitor project, mouse ES cells, Bmi1 luciferase knock-in, single point; reporter increase, % at 12.5 µM; 350,000 compounds, 2% hits; 24 h; 100% = twice the neutral-well signal; in the data active = activation above about 40%; inconclusive = no clear call, values can overlap the other calls;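 note: 0% = median of the plate's neutral control wells and 100% = double that signal; a rise in the Bmi1 reporter signal indicates esBAF inhibition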
Ecoli rRNA inh: reduced GFP signal of wild-type E. coli, primary screen, bacterial rRNA inhibitor project, GFP/RFP fluorescence, OD600, single point; 350,000 compounds, 1.6% hits; E. coli WT GFP vs humanized-ribosome RFP mutants, 24 h; stronger effect = lower value; DMSO median 0, no signal -100; GFP signal change (wild-type ribosome), % (no concentration beside the values);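 active = significant combined selectivity score with lowered wild-type GFP, culture density cut under 30%, mutant RFP and density less affected; inactive = any of these conditions unmet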
Active calls of the source: *; u = inconclusive; x = no result given. Compounds with a hit are over-represented: about 3.7% of the library has one in this group of screens.

SMILES	MITF TRPM1 HTS	AF4-AF9 inh	Wnt bcat act	esBAF inh	Ecoli rRNA inh
O=C(Nc1ccc(NC(=O)C2CCCCC2)nc1)c1ccccn1	93.8*	-2.8	u	47.2*	9.3
COc1ccc2c3c([nH]c2c1)[C@H](CO)N(C(C)=O)CC31CCN(Cc2cc(-c3ccccc3)on2)CC1	x	30.5*	x	x	-3.5
C[C@H]1COCc2cn(nn2)CC[C@H](Cc2ccccc2)C(=O)N1	x	x	x	x	-2.8
COC(=O)[C@@]12C[C@@H](CC(=O)NCC34CC5CC(CC(C5)C3)C4)C(=O)N(Cc3ccc4c(c3)OCO4)C1=CCC(C)(C)C2	x	x	-5.0	x	x
Cc1ccc(-n2nc3c(c2NC(=O)C(C)C)CS(=O)(=O)C3)cc1	-9.5	x	x	-4.5	x
Cc1cccc(N2CCN(C(=O)CNC(=O)Cc3ccccc3)CC2)c1C	-34.2	1.4	11.2	3.6	-1.9
CCOC(=O)C1CCN(C(=O)CN(c2ccc(OC)c(OC)c2)S(=O)(=O)c2ccccc2)CC1	0.6	x	x	36.3	x
O=C(c1ccco1)N1CCN(Cc2c(F)cccc2Cl)CC1	x	1.1	12.2	45.0*	6.0
Cc1ccc(-c2nnc(-c3ccc(Br)cc3)o2)o1	x	x	27.2	64.1*	x
C/C(=C\c1ccccc1)C(=O)NCCc1ccccc1	50.2	-6.3	61.0*	x	7.5
CCc1nc2oc3cc(OC)ccc3c(=O)c2c(=O)n1-c1ccccc1	43.2	x	13.1	44.5*	x
Cc1cc2nc(/C=C/c3cccnc3)[nH]c2cc1C	x	-14.2	0.4	8.0	-27.8*
CCOC(=O)N1CCC(NC(=O)c2ccc(CS(=O)c3cccc(C)c3)o2)CC1 (stereo not drawn)	1.3	-1.8	-3.1	-2.1	-2.6
O=C(Nc1ccc(F)cc1)c1cccc2ccccc12	x	2.9	4.0	24.8	0.8
CCOc1ccc(N=C2NC(=O)S/C2=C\c2ccc(N(C)C)cc2)cc1	x	x	x	50.4*	x
CCS(=O)(=O)N1Cc2ccccc2CC1C(=O)Nc1ccc(C)cc1 (stereo not drawn)	x	x	18.2	48.8*	x
COc1ccc(-c2nc(N)nc(N)n2)c(O)c1	42.0	-1.2	29.1	47.9*	-7.4
O=C(C[C@@H]1C[C@@H]2c3cc(NC(=O)Cc4ccncc4)ccc3O[C@@H]2[C@H](CO)O1)NCc1ccc(-c2ccccc2)cc1	x	-0.7	x	6.9	-3.9
Cc1cc(C)nc(N/N=C/c2ccccc2)n1	45.3	-75.9	15.7	x	16.4
Nc1c(C(=O)N/N=C/c2cccnc2)oc2nc(-c3ccco3)cc(-c3ccco3)c12	x	1.8	0.1	x	8.2
Cc1ccc(-c2nn(-c3ccccc3)cc2C2CC(c3cccs3)=NN2C(=O)CCCC(=O)O)cc1 (stereo not drawn)	x	x	x	-2.8	x
O=C(N/N=C/c1cccs1)c1ccc2ccccc2c1	27.7	0.1	11.6	76.6*	2.4
COc1ccc(N=Nc2c(C)[nH]c3ccccc23)cc1	22.2	25.9*	13.1	13.1	-51.1
Nc1nn(-c2ccccc2)c(N)c1N=Nc1ccccc1F	-7.0	u	7.8	x	-37.0*
COc1ccc(-n2nc(C(=O)NCC(=O)N3CCCC(C)C3)c3ccccc3c2=O)cc1 (stereo not drawn)	78.3	1.1	-4.7	23.8	-7.0
SMILES	MITF TRPM1 HTS	AF4-AF9 inh	Wnt bcat act	esBAF inh	Ecoli rRNA inh
COc1ccc(OCC(=O)Nc2ccccc2Cl)cc1	-0.4	1.4	-1.0	x	22.1
Clc1ccc(SCc2cn3ccsc3n2)cc1	79.6	x	52.4*	x	x
O=C(CNC(=S)N(Cc1ccccc1)Cc1ccccc1F)NCc1ccccc1	-8.1	-1.8	-1.1	x	-28.6
O=C(COc1ccc(Cl)cc1Cl)Nc1ccc(Cl)cn1	95.7*	-0.7	12.5	-6.8	-5.0
Cc1onc(-c2ccccc2)c1C(=O)NC(=S)NNC(=O)c1ccco1	x	-1.8	-0.4	x	-54.0
O=C(NC(=S)Nc1ccc(Cl)cn1)c1cccs1	15.5	x	16.6	72.0*	x
O=C(CS(=O)(=O)c1ccccc1)NCc1ccc(Cl)cc1	-2.3	-2.5	-2.0	-0.3	5.2
CCNC(=O)C[C@H]1C=C[C@H](NC(=O)C2CCOCC2)[C@H](CO)O1	x	-1.2	x	-1.7	2.4
COc1ccc(NC(=O)c2cc(SC)ccc2Cl)cc1	-6.3	x	x	x	x
CCOc1ccc(NC(=S)N2CCC(C(=O)c3ccc(OC)cc3)CC2)cc1	x	0.2	4.3	-7.2	-13.5*
Cc1[nH]c2ccccc2c1/C=N\NC(=O)CNc1ccc2c(c1)OCO2	-8.3	-3.3	1.6	11.1	3.1
COc1ccc(NC(=O)c2ccc(N3CCCC3=O)cc2)cc1Cl	31.0	-1.0	14.9	31.2	3.2
CCOc1ccc(Nc2cc(C)nc(N3CCOCC3)n2)cc1	27.2	x	x	3.5	x
Cc1csc2nc(CSc3ccc(Cl)cc3)cn12	91.8*	x	x	x	x
COc1cc(OC)cc(-c2c(-c3ccc(F)cc3)c3cc(-c4cccc5[nH]ccc45)ccc3n2C)c1	-6.2	-3.5	-8.8	-2.9	8.6
CCCCNC(=O)C1CC(c2cccc([N+](=O)[O-])c2)=NO1 (stereo not drawn)	88.6*	-5.1	37.6*	89.8*	1.5
CCOC(=O)C(=Cc1ccc(Br)cc1)C(=O)OCC	3.8	-2.5	5.2	-1.4	-9.6
Cc1cccnc1NC(=O)Nc1ccc(F)cc1	40.0	x	0.2	51.2*	x
COc1ccc(/C=N/Nc2nc3ccccc3[nH]2)cc1OC	u	15.4	11.8	x	-43.9
O=C(NCCc1cccs1)C1CC(c2ccccc2[N+](=O)[O-])=NO1 (stereo not drawn)	40.3	x	u	65.7*	2.3
COc1ccc2cc(C(N)=O)c(=Nc3ccccc3)oc2c1	102.3*	0.0	u	x	8.2
CN(C)CC(=O)N[C@H]1CC[C@@H](CC(=O)NCCN2CCCCC2)O[C@@H]1CO	x	-9.2	x	0.9	3.4
COc1cc(/C=N\Nc2nc3ccccc3[nH]2)cc(OC)c1OC	-2.4	x	-7.0	-10.4	x
O=C(N/N=C/c1cccnc1)c1ccccc1NS(=O)(=O)c1cccs1	1.5	-0.6	-0.3	-6.4	-30.5*
CC(C)CC(=O)Nc1ccc2c(c1)oc1ccccc12	90.8*	x	x	62.0*	x
SMILES	MITF TRPM1 HTS	AF4-AF9 inh	Wnt bcat act	esBAF inh	Ecoli rRNA inh
O=C(O)c1cc(N/N=C/C=C/c2ccccc2)ccc1Cl	u	1.5	13.6	90.0*	-8.0
CC(=O)c1ccc(NC(=O)Nc2ccc3c(c2)nc(C)n3C)cc1	85.0*	-3.1	7.2	x	9.2
CCOC(=O)C(=NC(C)(C)C)NNc1cc(Cl)ccc1Cl	-8.5	x	17.8	x	x
O=[N+]([O-])c1cccc(-c2cn3ccccc3n2)c1	46.1	1.2	67.1*	31.6	2.6
CCCCCOC(=O)c1ccc(OC(=O)c2cncc(Br)c2)cc1	u	x	x	104.5*	x
O=C(COn1nnc2ccc(C(F)(F)F)cc21)Nc1c(Cl)cccc1Cl	-5.4	0.2	-1.3	x	-25.2*
